Screening results as filed in PubChem BioAssay.
The list is not random: actives were taken first. Their share in the collection is about 8.3%.
HCMV antiviral = inhibitors of human cytomegalovirus. 410,000 compounds, 4.5% hits. AID 1259415. activity change, negative = inhibition, % at 57.5 µM. HFF cells, HCMV-luciferase reporter, 72 h; hits give low values; in the data active = activity change below about -60%; inconclusive = no clear call, values can overlap the other calls; inactive = above about -39%
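After 16 h attachment at 37C, HFF cells received test compound and HCMV-luciferase (1 PFU/cell); reporter luminescence read 72 h later, data normalized against buffer-only and known inhibitor Salinomycin.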
MARV entry inh = Marburg virus entry inhibition | Marburg virus pseudotyped entry inhibition, cell reporter | Potency, µM (series often up to 37.8 µM), for inactives: at the top dose activity change, negative = inhibition, actives largely listed as inhibitors | 300,000 compounds, 1.8% hits | AID 540276; calls by dose curve; tested in HEK293 cells; note: potency is the fitted concentration of half-maximal effect
LASV entry inh = Lassa virus entry inhibition | Potency, µM (doses to about 37.9 µM), for inactives: at the highest dose activity change, negative = inhibition, usual class: inhibitors | Lassa virus pseudotype entry inhibition, cell reporter | 300,000 compounds, 1.2% hits; calls by dose curve; tested in HEK293 cells; note: potency is the fitted concentration of half-maximal effect; nearly all actives have a fitted effect of over 50% in size
FMDV inh = antivirals against foot and mouth disease virus; Potency, µM (highest dose often 57.9 µM), for inactives: at the top dose activity change, negative = inhibition, usual class: inhibitors; FMDV antiviral cell-based qHTS; 410,000 compounds, 1.2% hits; calls by dose curve; tested in HEK293T cells; note: read-out not given here; potency is the fitted concentration of half-maximal effect; nearly all actives have a fitted effect of over 45% in size
HCV inhibitor = HCV inhibition. Potency, µM (series often up to 41.8 µM), for inactives: top-dose activity change, negative = inhibition, usual class: inhibitors. Huh7.5.1 HCVcc-Cre infection, luciferase reporter, 44 h. 340,000 compounds, 3.4% hits; note: potency is the fitted concentration of half-maximal effect
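HCVcc-Cre virus at an moi near 0.5 was added right after compound to cells cultured 4 h from seeding (1,000 cells/well). Luciferase activity was determined 44 h later, 15 min after substrate addition at RT.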
Giardia FBPA inh-1 = Giardia lamblia aldolase inhibition; AID 2451; Potency, µM (titrated, usually from 59.6 µM), for inactives: top-dose activity, negative = inhibition, actives largely listed as inhibitors; 290,000 compounds, 0.71% hits; purified Giardia FBPA; note: potency is the fitted concentration of half-maximal effect; nearly all actives have a fitted effect of over 55% in size
Target sequence (A8B2U2 whole entry, looked up): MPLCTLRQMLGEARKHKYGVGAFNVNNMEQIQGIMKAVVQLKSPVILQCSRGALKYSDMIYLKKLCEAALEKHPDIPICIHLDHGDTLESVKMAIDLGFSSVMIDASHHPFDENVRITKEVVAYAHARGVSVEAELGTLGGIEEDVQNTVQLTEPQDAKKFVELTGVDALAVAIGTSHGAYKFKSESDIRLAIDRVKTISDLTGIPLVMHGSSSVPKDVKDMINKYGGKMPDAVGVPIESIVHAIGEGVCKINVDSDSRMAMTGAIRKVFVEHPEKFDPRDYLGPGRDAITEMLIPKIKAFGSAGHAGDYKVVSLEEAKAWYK
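40 nM FBPA preincubated 10 min at RT with compound (up to 57.5 uM final), then substrate plus GAPDH/TPI/NAD/arsenate coupling and diaphorase/resazurin added. Fluorescence read after 20 min at RT, 525/598 nm.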
Giardia growth = Giardia lamblia growth inhibition; Potency, µM (top dose mostly 57.5 µM), for inactives: at the top dose activity change, negative = inhibition, most hits filed as inhibitors; AID 2785; Giardia lamblia trophozoite growth inhibition; shares compounds with Giardia FBPA inh-1; 1,500 compounds, 5% hits;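 note: potency is the fitted concentration of half-maximal effect; trophozoites exposed to compound for 48 h at 37 °C; nearly all actives have a fitted effect of over 70% in size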
Mammal cell tox = mammalian cytotoxicity of Giardia aldolase inhibitor hits | shares compounds with Giardia FBPA inh-1 | mammalian cell viability counter-screen, qHTS | Potency, µM (series often up to 57.5 µM), inactives show at the highest dose viability change, negative = toxicity, usual class: inhibitors | 1,500 compounds, 4% hits;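 note: Chinese hamster ovary cells used as mammalian cytotoxicity surrogate; viability measured as cellular ATP by luminescence; potency is the fitted concentration of half-maximal effect; compound exposure lasted 48 h before reading; nearly all actives have a fitted effect of over 60% in size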
Giardia FBPA inh-2 = confirmation of Giardia fructose-bisphosphate aldolase inhibitors; Potency, µM (doses to about 57.5 µM), for inactives: top-dose activity change, negative = inhibition, actives largely listed as inhibitors; 1,500 compounds, 5% hits; shares compounds with Giardia FBPA inh-1; purified Giardia aldolase enzyme activity, qHTS; AID 2787; note: potency is the fitted concentration of half-maximal effect; nearly all actives have a fitted effect of over 45% in size
Rabbit aldolase = selectivity test for Giardia aldolase inhibitors: rabbit aldolase; shares compounds with Giardia FBPA inh-1; Rabbit muscle FBPA enzyme inhibition, selectivity counter-screen; Potency, µM (doses to about 57.5 µM), for the others: at the highest dose activity, negative = inhibition, most hits filed as inhibitors; 1,500 compounds, 4% hits; note: potency is the fitted concentration of half-maximal effect; nearly all actives have a fitted effect of over 60% in size
Target sequence (P00883 whole entry, looked up): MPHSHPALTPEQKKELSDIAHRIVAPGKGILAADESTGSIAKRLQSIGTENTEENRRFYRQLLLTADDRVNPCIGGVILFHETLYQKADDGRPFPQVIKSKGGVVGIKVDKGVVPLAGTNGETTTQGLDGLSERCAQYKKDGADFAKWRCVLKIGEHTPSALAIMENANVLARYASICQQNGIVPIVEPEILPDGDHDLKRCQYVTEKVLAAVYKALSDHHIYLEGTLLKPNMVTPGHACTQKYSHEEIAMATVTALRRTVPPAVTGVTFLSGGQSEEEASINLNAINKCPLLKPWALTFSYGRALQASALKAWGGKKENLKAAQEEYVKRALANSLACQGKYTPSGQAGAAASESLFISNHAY
GAPDH counter = counter-screen for Giardia aldolase inhibitors: GAPDH coupling enzyme. Potency, µM (highest dose often 57.5 µM), for inactives: at the top dose activity change, negative = inhibition, most hits filed as inhibitors. 1,500 compounds, 6% hits. shares compounds with Giardia FBPA inh-1. AID 2795. GAPDH coupling enzyme counterscreen, biochemical, qHTS; note: potency is the fitted concentration of half-maximal effect; nearly all actives have a fitted effect of over 55% in size
The depositor's hits bear a star; ? = inconclusive; . = not tested or not shown; ! = a repeat was not active; [ ] = remark or other dose. Unless noted, calls come from the whole dose curve; as a rule, active = well fitted curve in the direction sought with a large enough effect; inconclusive = small, poorly fitted or top-dose-only effect, or another doubt; inactive = no such curve, though single readings can be large; an effect the other way counts as inactive or inconclusive. % is set by controls: 0 for no effect and ±100 for the full control effect.

SMILES | HCMV antiviral | MARV entry inh | LASV entry inh | FMDV inh | HCV inhibitor | Giardia FBPA inh-1 | others
Cn1c(=O)c(-c2cccc(F)c2)nc2cncnc21 | . | . | . | 0% | . | 6%
Cc1cc(C)nc(SC2CC(=O)N(c3ccc(C)c(C)c3)C2=O)n1 (centres undefined) | -28 | . | . | -4% | -10% | 1%
CC1CCCC/C1=N\NC(=S)Nc1cccnc1 (centres undefined) | -29 | 4%[46.1 µM] | 12% | -1% | ? | 18µM* | Giardia growth=24%;Mammal cell tox=0%;Giardia FBPA inh-2=-4%;Rabbit aldolase=2%;GAPDH counter=4%
CC1CCN(C(=O)Cn2ncc3c4ccccc4n(Cc4ccc(Cl)cc4)c3c2=O)CC1 | 9 | -18%[46.1 µM] | 19%[46.1 µM] | -9% | . | .
COc1ccc(CN2CCN(CCCCOc3ccc(Cl)cc3)CC2)c(OC)c1OC | ? | ? | -12%[46.1 µM] | -27% | ? | 18µM* | Giardia growth=-21%;Mammal cell tox=-6%;Giardia FBPA inh-2=-3%;Rabbit aldolase=1%;GAPDH counter=9%
Cc1cc(NC(=O)CCn2c(=O)c3cccn3c3cccnc32)ccc1Br | -35 | . | 24%[46.1 µM] | -10% | . | .
Cc1ccc(OCCCn2ccnc2)c([N+](=O)[O-])c1 | -22 | 11% | ? | 8% | 19% | -23%
CCOC(=O)c1cc(-c2ccc(F)cc2)n(CCC(=O)NCCc2ccc(C)cc2)c1C | 0 | . | 4%[46.1 µM] | -5% | . | .
COc1ccccc1N1CCN(CCC(=O)Nc2ccc3c(c2)OCO3)CC1 | 91 | -5% | 4% | ? | -4% | 2%
S=C(Nc1ccccc1)Nc1nccs1 | -19 | 14µM* | 15µM* | 34% | ? | 0.63µM*! | Giardia growth=-27%[38.3 µM];Mammal cell tox=20µM*;Giardia FBPA inh-2=-4%;Rabbit aldolase=-8%;GAPDH counter=-6%
Cc1[nH]c(=O)[nH]c1C(=O)CCCCC(=O)O | 39 | ? | 0% | -2% | 13% | -2%
c1ccc(-c2nn[nH]n2)nc1 | 32 | . | . | 11% | 13% | 7.9µM* | Giardia growth=17%[38.3 µM];Mammal cell tox=10%;Giardia FBPA inh-2=-4%;Rabbit aldolase=0%;GAPDH counter=-9%
CC(C)CCNC(=O)c1cc(C(=O)c2cc(F)ccc2O)cn(CCC(C)C)c1=O | -14 | 8%[46.1 µM] | 1% | -6% | ? | 6%
Cc1ccc2nc(N(CCN(C)C)C(=O)c3cc(Cl)sc3Cl)sc2c1 | -13 | 8% | ? | -3% | -11% | -18%
CC1=C(c2ccc(C)c(C)c2)S(=O)(=O)N(Cc2ccc(C(=O)Nc3cc(F)ccc3F)cc2)C1=O | 2 | . | -11%[46.1 µM] | -29% | . | .
COc1ccc(CN2CCN(Cc3ccccc3OC)CC2)cc1 | 9 | . | . | -23% | 6% | 14µM* | Giardia growth=-25%;Mammal cell tox=-2%;Giardia FBPA inh-2=6%;Rabbit aldolase=4%;GAPDH counter=15%
Cc1cccc(-c2nc3nc(C)cc(NCc4ccccc4Cl)n3n2)c1 | -20 | . | 0%[46.1 µM] | -3% | . | .
CCN(CC)S(=O)(=O)c1ccc(NN=C2CCN(C)CC2)c([N+](=O)[O-])c1 | -23 | -29%[46.1 µM] | ? | -22% | -14% | 2%
Cc1cc(C)n(CCc2nc(-c3cccs3)cs2)n1 | 20 | 5% | -10% | 0% | 14% | -14%
COc1cc(/C=N\Nc2nncn2N)ccc1OC(C)=O | -8 | ? | ? | 7% | 22% | 25µM* | Giardia growth=-20%;Mammal cell tox=-28%;Giardia FBPA inh-2=?;Rabbit aldolase=?;GAPDH counter=?
COc1cccc2oc3cc(C#CC4(O)CCCCC4)ccc3c(=O)c12 | 66 | . | . | -27% | ? | 12%
Cc1cc(NC(=O)CN(C)CCOc2ccccc2)ccc1Br | 24 | 4% | -25% | -23% | -9% | 16µM* | Giardia growth=?;Mammal cell tox=13%;Giardia FBPA inh-2=-9%;Rabbit aldolase=5%;GAPDH counter=-4%
Oc1ccc(/C=N/N=C(c2ccccc2)c2ccccc2)c(O)c1O | ? | ? | ? | -6% | 3% | 5.6µM* | Giardia growth=15%[10.4 µM];Mammal cell tox=-11%;Giardia FBPA inh-2=10µM*;Rabbit aldolase=?;GAPDH counter=?
COc1ccc(CN2CCN(Cc3ccccc3F)CC2)cc1OC | -14 | . | . | -20% | -23% | 16µM* | Giardia growth=0%;Mammal cell tox=9%;Giardia FBPA inh-2=-7%;Rabbit aldolase=7%;GAPDH counter=-16%
O=C(Nc1cc2c3c(c1)CC(=O)N3CCC2)c1ccc(Br)cc1 | 0 | -9% | -3% | 9% | -9% | .
SMILES | HCMV antiviral | MARV entry inh | LASV entry inh | FMDV inh | HCV inhibitor | Giardia FBPA inh-1 | others
O=c1c2cn[nH]c2[nH]c(=S)n1-c1ccccc1Cl | ? | 8%[46.1 µM] | 0% | 18% | 9% | 25µM* | Giardia growth=28%;Mammal cell tox=17%;Giardia FBPA inh-2=7%;Rabbit aldolase=2%;GAPDH counter=13%
O=C(NC1CCCCC1)c1cccnc1C(=O)O | 48 | -2% | 3% | -17% | 6% | 5.6µM* | Giardia growth=10%;Mammal cell tox=6%;Giardia FBPA inh-2=6%;Rabbit aldolase=11%;GAPDH counter=13%
CN(C)S(=O)(=O)c1cccc(-n2sc3ccccc3c2=O)c1 | -38 | . | . | 22% | -14% | 14µM* | Giardia growth=?;Mammal cell tox=?;Giardia FBPA inh-2=-5%;Rabbit aldolase=22µM*;GAPDH counter=-15%
CSc1ccc(/C=N\Nc2nncn2N)cc1 | ? | . | . | 36% | -17% | ? | Giardia growth=14%[38.3 µM];Mammal cell tox=-9%;Giardia FBPA inh-2=2.3µM*;Rabbit aldolase=6.5µM*;GAPDH counter=3.3µM*
Oc1ccc(/C=N/Nc2ccnc3cc(Cl)ccc23)c(O)c1O | 31 | -7%[46.1 µM] | -5% | -11% | ? | 14µM* | Giardia growth=-19%;Mammal cell tox=0%;Giardia FBPA inh-2=?;Rabbit aldolase=?;GAPDH counter=?
Cc1ccc(S(=O)(=O)Nc2cccc(-c3cn4ccsc4n3)c2)cc1 | ? | ? | 4.5µM* | 80% | ? | 1%
Oc1ccc(N2CCN(c3nnnn3-c3ccccc3)CC2)cc1 | -63* | 4%[14.2 µM] | ? | -20% | -17% | -20%
Cc1cccc(Cc2cnc(N3C(=N)SC(C)C3=O)s2)c1 (centres undefined) | 40 | ? | -15% | -15% | 20% | 13µM* | Giardia growth=13µM*;Mammal cell tox=8%;Giardia FBPA inh-2=7%;Rabbit aldolase=1%;GAPDH counter=4%
Cc1ccc(-n2c(O)c(/C=N/NC(=O)C3COc4ccccc4O3)c3ccccc3c2=O)cc1 (centres undefined) | -61* | ? | -23% | -21% | 16% | ?
Cc1ccc(CSCCNC(=O)C2CCN(S(=O)(=O)Cc3ccccc3)CC2)cc1 | 3 | ? | ? | -15% | . | .
CC(C)N(CC#CCC(O)(c1ccccc1)C1CCCC1)CCO (centres undefined) | 24 | . | . | -18% | -5% | 10µM* | Giardia growth=4%[38.3 µM];Mammal cell tox=-3%;Giardia FBPA inh-2=2%;Rabbit aldolase=1%;GAPDH counter=0%
CCCCCCNC(=O)N[C@H](Cc1ccc(O)cc1)C(=O)NCCC[C@H]1CN2C(=NC[C@H]2CCC)N1CC1CCC1 | . | . | . | . | . | 16µM* | Giardia growth=-18%;Mammal cell tox=5%;Giardia FBPA inh-2=-1%;Rabbit aldolase=-2%;GAPDH counter=4%
c1ccc(-c2n[nH]c(-c3ccccn3)n2)nc1 | 84 | ? | ? | 0% | 12% | 3.2µM* | Giardia growth=-25%[38.3 µM];Mammal cell tox=-29%;Giardia FBPA inh-2=9%;Rabbit aldolase=-8%;GAPDH counter=-12%
CC1(C)CC(=O)C2=C(C1)N=c1s/c(=C/c3ccc(F)c(F)c3)c(=O)n1C2c1ccc(F)cc1 (centres undefined) | -7 | -24% | 5% | ? | 14% | -1%
CCCCCn1c(=O)[nH]c2cc(C(=O)NCc3ccc(C)cc3)ccc2c1=O | 9 | 19%[46.1 µM] | 12%[46.1 µM] | -19% | . | .
Cc1c(Br)c(=O)oc2c(Br)c(O)c(O)cc12 | 20 | 15% | 1% | -18% | -23% | ? | Giardia growth=-5%[38.3 µM];Mammal cell tox=-20%;Giardia FBPA inh-2=?;Rabbit aldolase=?;GAPDH counter=-5%
